Read-out in assay [1]: Monokine induced gamma interferon (MIG), CXCL9 (gene 4283)
Put plainly: BSK_3C_MIG: BioMAP Diversity Plus: 3C Assay for Monokine induced gamma interferon (MIG) Biomarker Activity (AID 2283021).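 As to AC50: MIG protein level measured by immunoassay in the treated endothelial cultures.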 As to conditions: primary human endothelial cells (HUVEC); actives raise or lower the signal. The method, boiled down: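 ELISA-measured MIG in dosed HUVEC 3C cultures at 24 h, analysed by bidirectional fitting with DMSO defining baseline activity.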

Assay [2] in a line: BSK_3C_SRB: Viability Assessment in the BioMAP Diversity Plus: 3C Assay (AID 2283023).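 Also: cells read 24 h after compound dosing; fitted both ways against DMSO so a hit may be signal rise or drop.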 As to conditions: primary human endothelial cells (HUVEC). The method, boiled down:
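Overt cytotoxicity is gauged in parallel confluent HUVEC cultures by SRB total-protein staining at the time of biomarker measurement, 24 h after dosing. Gain or loss of signal is fitted versus DMSO.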

Read-out in assay [3]: Matrix Metallopeptidase 1 (MMP1), MMP1 (gene 4312)
Kind of assay: BSK_BE3C_MMP1: BioMAP Diversity Plus: BE3C Assay for Matrix Metallopeptidase 1 (MMP1) Biomarker Activity (AID 2283024). As to conditions: primary human bronchial epithelial cells; actives raise or lower the signal. The method, boiled down: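 In this multiplexed primary-cell system, human bronchial epithelium received chemicals for 24 h before an ELISA for MMP1. Values reflect bidirectional fits normalised to the DMSO baseline.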

The nature of assay [4]: BSK_3C_Vis: BioMAP Diversity Plus: 3C Assay for Morphology Visualization (AID 2283025).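 Also: fitted both ways so gain or loss versus DMSO counts.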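 As to AC50: light microscopy image of cell morphology used as background control.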 As to conditions: primary human endothelial cells (HUVEC). The method, boiled down: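 Light-microscopy morphology readout, 24 h exposure, human primary umbilical vein endothelium; analysed relative to DMSO with bidirectional fitting.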
Read-out in assay [5]: Pselectin, SELP (gene 6403)
Put plainly: BSK_4H_Pselectin: BioMAP Diversity Plus: 4H Assay for Pselectin Biomarker Activity (AID 2283026). As to conditions: primary human endothelial cells (HUVEC); actives raise or lower the signal. The method, boiled down:
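Bidirectional fits against DMSO gave the endpoint. Cells: primary human umbilical vein endothelium, chemical-treated for 24 h before ELISA detection of P-selectin.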

Assay [6] in a line: BSK_4H_SRB: Viability Assessment in the BioMAP Diversity Plus: 4H Assay (AID 2283027).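 Also: cells exposed to compound for 24 h before staining.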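 As to AC50: curves fitted both ways versus DMSO so AC50 may be loss or gain.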 As to conditions: primary human endothelial cells (HUVEC). The method, boiled down:
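HUVEC, 24 h post-dose; 10% TCA fix, 0.1% SRB stain, A560 nm. Total protein = overt cytotoxicity, parallel to biomarker read. Bidirectional fit vs DMSO baseline.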

Assay [7] is described as follows: BSK_BE3C_SRB: Viability Assessment in the BioMAP Diversity Plus: BE3C Assay (AID 2283028).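 As to AC50: fitted both ways so AC50 may mark signal gain or loss versus DMSO.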 As to conditions: primary human bronchial epithelial cells. The method, boiled down: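 SRB total-protein staining (0.1%, after TCA fixation) of chemically dosed human bronchial epithelial primary cells at 24 h; DMSO serves as the negative control for bidirectional curve fitting.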

Read-out in assay [8]: Thrombomodulin, THBD (gene 7056)
Put plainly: BSK_3C_Thrombomodulin: BioMAP Diversity Plus: 3C Assay for Thrombomodulin Biomarker Activity (AID 2283029). As to conditions: primary human endothelial cells (HUVEC); actives raise or lower the signal. The method, boiled down:
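In a multiplexed primary-cell system, human umbilical vein endothelium received chemical and was assayed 24 h later for thrombomodulin by ELISA. Parallel cultures were SRB-stained (0.1% SRB after 10% TCA fixation, read at 560 nm) to flag cytotoxicity.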

Read-out in assay [9]: Urokinase-type plasminogen activator receptor (uPAR), PLAUR (gene 5329)
Put plainly: BSK_4H_uPAR: BioMAP Diversity Plus: 4H Assay for Urokinase-type plasminogen activator receptor (uPAR) Biomarker Activity (AID 2283030). As to conditions: primary human endothelial cells (HUVEC); actives raise or lower the signal. The method, boiled down: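 Endpoint derived via bidirectional curve fitting against DMSO baseline; readout was ELISA detection of uPAR on umbilical vein endothelial cells at 24 h post-treatment, with SRB-stained parallel cultures assessing cytotoxicity.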

Read-out in assay [10]: Vascular endothelial growth factor receptor 2 (Homo sapiens) (UniProt P35968)
Put plainly: BSK_4H_VEGFRII: BioMAP Diversity Plus: 4H Assay for Vascular endothelial growth factor receptor 2 (VEGFR2) Biomarker Activity (AID 2283031). As to conditions: primary human endothelial cells (HUVEC); actives raise or lower the signal. The method, boiled down:
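In this multiplexed HUVEC system, biomarker ELISA was performed after 24 h chemical exposure. Parallel SRB staining (TCA fixation, 560 nm) tracked cytotoxicity; DMSO served as baseline.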

Read-out in assay [11]: Human Leukocyte Antigen - DR isotype (HLADR), HLA-DRA (gene 3122)
Put plainly: BSK_BE3C_HLADR: BioMAP Diversity Plus: BE3C Assay for Human Leukocyte Antigen - DR isotype (HLADR) Biomarker Activity (AID 2283032). As to conditions: primary human bronchial epithelial cells; actives raise or lower the signal. The method, boiled down:
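BioMAP BE3C format: human bronchial epithelium, 24 h compound treatment, ELISA detection of HLA-DR, with bidirectional analysis relative to DMSO.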

Read-out in assay [12]: Vascular cell adhesion molecule 1 (VCAM1), VCAM1 (gene 7412)
Put plainly: BSK_4H_VCAM1: BioMAP Diversity Plus: 4H Assay for Vascular cell adhesion molecule 1 (VCAM1) Biomarker Activity (AID 2283033).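 As to outcome: cell-surface VCAM-1 protein measured by ELISA.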 As to conditions: primary human endothelial cells (HUVEC); actives raise or lower the signal. The method, boiled down:
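In this human endothelial (HUVEC) system, biomarker ELISA was run 24 h after compound addition, and total protein in parallel wells was assessed by SRB at 560 nm; DMSO served as negative control.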

Read-out in assay [13]: Interferon-gamma inducible Protein 10 (IP10), CXCL10 (gene 3627)
Kind of assay: BSK_BE3C_IP10: BioMAP Diversity Plus: BE3C Assay for Interferon-gamma inducible Protein 10 (IP10) Biomarker Activity (AID 2283034). As to conditions: primary human bronchial epithelial cells; actives raise or lower the signal. The method, boiled down: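 BE3C cells (human bronchial epithelial, primary); 24 h exposure; ELISA for IP-10; DMSO-referenced bidirectional fit.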

Read-out in assay [14]: Monokine induced gamma interferon (MIG), CXCL9 (gene 4283)
Put plainly: BSK_BE3C_MIG: BioMAP Diversity Plus: BE3C Assay for Monokine induced gamma interferon (MIG) Biomarker Activity (AID 2283035).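 As to outcome: MIG protein measured by ELISA in BE3C cultures after 24 h of dosing.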 As to conditions: primary human bronchial epithelial cells; actives raise or lower the signal. The method, boiled down: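 Dose cells (human primary bronchial epithelial), incubate 24 h, quantify MIG by ELISA, then fit concentration–response in both directions relative to DMSO control.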

Read-out in assay [15]: Transforming growth factor beta 1 (TGFb1), TGFB1 (gene 7040)
Put plainly: BSK_BE3C_TGFb1: BioMAP Diversity Plus: BE3C Assay for Transforming growth factor beta 1 (TGFb1) Biomarker Activity (AID 2283036;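 also: TGF-b1 protein level measured by ELISA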). As to conditions: primary human bronchial epithelial cells; actives raise or lower the signal. The method, boiled down:
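TGF-b1 measured via ELISA, 24 h after chemical dosing of human bronchial epithelial cells (BE3C). Overt cytotoxicity assessed in parallel by SRB (0.1%, TCA-fixed, 560 nm); analysis bidirectional relative to DMSO.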

Read-out in assay [16]: Plasminogen activator inhibitor-1 (PAI1), SERPINE1 (gene 5054)
Kind of assay: BSK_BE3C_PAI1: BioMAP Diversity Plus: BE3C Assay for Plasminogen activator inhibitor-1 (PAI1) Biomarker Activity (AID 2283037). As to conditions: primary human bronchial epithelial cells; actives raise or lower the signal. The method, boiled down:
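In this multiplexed primary-cell system, bronchial epithelial cells receive test chemical and are sampled at 24 h. PAI-1 is read by ELISA, with DMSO serving as negative control for bidirectional fitting.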

Read-out in assay [17]: urokinase plasminogen activator (uPA), PLAU (gene 5328)
Kind of assay: BSK_BE3C_uPA: BioMAP Diversity Plus: BE3C Assay for urokinase plasminogen activator (uPA) Biomarker Activity (AID 2283038).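 As to outcome: uPA protein level quantified by ELISA in cell cultures; uPA read one day after compound addition.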 As to conditions: primary human bronchial epithelial cells; actives raise or lower the signal. The method, boiled down: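 Using confluent primary human lung bronchial epithelial cultures, we dosed chemicals, waited 24 h, then ran a uPA ELISA, fitting bidirectionally against DMSO.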

Read-out in assay [18]: Urokinase-type plasminogen activator receptor (uPAR), PLAUR (gene 5329)
Put plainly: BSK_BE3C_uPAR: BioMAP Diversity Plus: BE3C Assay for Urokinase-type plasminogen activator receptor (uPAR) Biomarker Activity (AID 2283039).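 As to outcome: uPAR protein level measured by ELISA on the cells; cells exposed to compound for one day before measurement.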 As to conditions: primary human bronchial epithelial cells; actives raise or lower the signal. The method, boiled down: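 Chemically treated human bronchial epithelial cells (lung primary) are assayed for uPAR by ELISA after 24 h, with data fitted in both directions using DMSO as negative control.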

Read-out in assay [19]: Interleukin-6 (IL6), IL6 (gene 3569)
Kind of assay: BSK_CASM3C_IL6: BioMAP Diversity Plus: CASM3C Assay for Interleukin-6 (IL6) Biomarker Activity for (AID 2283040). As to conditions: primary human coronary artery smooth muscle cells; actives raise or lower the signal.

Assay [20] has as its target human Vitamin D Receptor (VDR), VDR (gene 7421) (UniProt P11473). Put plainly: ATG_VDR_TRANS: Attagene TRANS-FACTORIAL HepG2 Assay for human Vitamin D Receptor (VDR) (AID 2283022; active = hit-call score of the fitted dose curve at least 0.9, where 1 is the maximum). The method, boiled down: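 Multiplexed TRANS reporter in HepG2; 24 h treatment; reporter mRNA by RT-PCR plus capillary electrophoresis; upregulation scored relative to DMSO.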

The structures appear in SMILES notation. Results filed as inconclusive are left out. Where a structure was tested more than once in an assay, its records may differ in their call. Activity calls are given as the source filed them. The calls were made as follows, unless noted: active = hit-call score of the fitted dose curve at least 0.9, where 1 is the maximum; inactive = score below 0.9.

human Vitamin D Receptor (VDR), VDR (gene 7421), sequence (P11473 whole entry, looked up): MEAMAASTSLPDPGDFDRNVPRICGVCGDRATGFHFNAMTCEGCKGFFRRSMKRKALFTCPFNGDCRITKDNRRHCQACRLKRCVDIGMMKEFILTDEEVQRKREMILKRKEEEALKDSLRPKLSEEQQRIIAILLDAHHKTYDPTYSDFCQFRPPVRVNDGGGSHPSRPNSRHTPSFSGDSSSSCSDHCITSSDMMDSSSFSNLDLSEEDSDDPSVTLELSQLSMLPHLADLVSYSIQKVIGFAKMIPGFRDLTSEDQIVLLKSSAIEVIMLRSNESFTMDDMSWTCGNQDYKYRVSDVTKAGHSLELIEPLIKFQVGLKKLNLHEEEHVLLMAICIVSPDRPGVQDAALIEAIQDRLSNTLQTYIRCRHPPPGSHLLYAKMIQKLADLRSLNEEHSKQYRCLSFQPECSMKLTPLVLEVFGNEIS

`CN(CCOc1ccc(CC2SC(=O)NC2=O)cc1)c1ccccn1` (centres undefined): the outcome in [1], in assay [2], in assay [3], in assay [4], in [6] and in assay [7] was inactive. Besides, the result in [8], in assay [10], in assay [14], in assay [15], in [17] and in assay [19] was inactive. The AC50 is 1.12 µM (active) in assay [5]; 11.6 µM (active) in assay [9]; 20 µM (active) in [11]; 8.46 µM (active) in [12]; 11 µM (active) in assay [13]; 0.21 µM (active) in assay [16]. The AC50 in assay [18] is 3.97 µM (active).
`CC1CCC(C(C)CS)CC1S` (centres undefined): the AC50 was 36.9 µM (active) in assay [1]; 20 µM (active) in [2]; 36.6 µM (active) in assay [3]; 37.1 µM (active) in assay [4]; 23.9 µM (active) in assay [5]; 30.9 µM (active) in assay [6]. In addition, the AC50 is 29.9 µM (active) in assay [7]; 36.4 µM (active) in assay [9]; 20 µM (active) in assay [11]; 29.1 µM (active) in assay [12]; 30.7 µM (active) in assay [13]; 35.4 µM (active) in assay [14]. Also, the AC50 is 20 µM (active) in assay [18] and 33.5 µM (active) in assay [19]. Besides, the result in assay [20], in assay [8], in assay [10], in [15], in assay [16] and in [17] was inactive.
As for `O=C(O)C[C@H](O)C[C@H](O)/C=C/c1c(C2CC2)nc2ccccc2c1-c1ccc(F)cc1`, the result in [1], in [20], in [3], in assay [7], in assay [8] and in [9] was inactive. Also, the result in [10], in [12], in assay [13], in assay [14], in assay [15] and in assay [16] was inactive. In addition, in assay [18], the outcome was inactive. In addition, the AC50 in assay [2] was 0.0713 µM (active); in assay [4], 3.47 µM (active); in assay [5], 0.152 µM (active); in assay [6] it was 0.847 µM (active); in assay [11], 0.028 µM (active); in [17], 1.7 µM (active). Also, the concentration at half-maximal activity (AC50) in assay [19] was 0.0041 µM (active).
For the compound `Cc1ccc(Nc2ccc(O)c3c2C(=O)c2ccccc2C3=O)cc1`, the result in assay [1], in [20], in [2], in assay [3], in assay [4] and in [5] was inactive. In addition, the result in assay [6], in [7], in [8], in assay [9], in [10] and in assay [11] was inactive. Besides, the outcome in assay [12], in assay [13], in assay [14], in assay [15], in assay [16] and in assay [17] was inactive. For the same compound, the result in assay [18] and in assay [19] was inactive.
For `Nc1cc([N+](=O)[O-])ccc1O`, the outcome in [1], in assay [20], in assay [2], in assay [3], in assay [5] and in assay [6] was inactive. Further, the result in assay [7], in assay [8], in assay [9], in [10], in [11] and in [12] was inactive. Moreover, the outcome in assay [13], in [14], in assay [16], in assay [17], in assay [18] and in assay [19] was inactive. For the same compound, the AC50 was 0.15 µM (active) in assay [3] and 11.8 µM (active) in assay [16].
Take `CCCCC(CC)COCCC#N` (centres undefined): the outcome in assay [1], in assay [20], in [2], in assay [3], in assay [4] and in assay [5] was inactive. The result in [6], in [7], in [8], in assay [9], in assay [10] and in assay [11] was inactive. Besides, the result in assay [12], in assay [13], in assay [14], in assay [15], in assay [16] and in assay [17] was inactive. The outcome in assay [18] and in assay [19] was inactive.

A word on the AC50: it is the concentration at which the activity in the assay is half-maximal.

Source of the values: PubChem BioAssay (EPA / NIEHS).
